Bioassay records from PubChem.
KCNQ2 enhance – enhances the rat KCNQ2 potassium channel. O88943. CHO-K1 KCNQ2, FluxOR thallium flux fluorescence; stronger effect = higher value. B-score at 10 µM. 0.54% of 310,000 active. AID 2239;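 active = fluorescence ratio B-score at least 3 SD of library B-scores, with initial fluorescence B-score within 3 of them, cut at about 5.3 in these data; same plate scores as AID 2156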;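 note: B-score of peak minus minimum over baseline fluorescence ratio after K+ and Tl+ stimulus; positive B-score means potentiation of KCNQ2 with more thallium influx and brighter signal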
KCNQ2 block – KCNQ2 (rat) channel inhibition. O88943. 1.1% of 310,000 active. AID 2156. B-score at 10 µM. CHO-K1 KCNQ2, FluxOR thallium flux, 20 min; stronger effect = lower value;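 active = fluorescence ratio B-score at most minus 3 library SDs, with starting brightness B-score within 2 library SDs, cut at about -5.5 in these data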
KCNQ2 block conf – confirmation of rat KCNQ2 potassium channel inhibitors. shares compounds with KCNQ2 block. KCNQ2-expressing cells, thallium flux, inhibition; stronger effect = lower value. activity change, negative = inhibition, % at 10 µM. 57% of 1,000 active. AID 493025
KCNQ1 spec – KCNQ2 inhibitor that also affects human KCNQ1 channel. shares compounds with KCNQ2 block. 15% of 1,000 active. AID 493026. activity change, negative = inhibition, % at 10 µM. KCNQ1-expressing cells, FluxOR thallium flux fluorescence; stronger effect = lower value;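 active = activity change at least 3 SD of negative controls below their mean in both duplicate wells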;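 note: CHO cells stably transfected with KCNQ1 and depolarized by potassium stimulus; peak minus minimum fluorescence over baseline after thallium addition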
Target sequence (P51787 whole entry, looked up): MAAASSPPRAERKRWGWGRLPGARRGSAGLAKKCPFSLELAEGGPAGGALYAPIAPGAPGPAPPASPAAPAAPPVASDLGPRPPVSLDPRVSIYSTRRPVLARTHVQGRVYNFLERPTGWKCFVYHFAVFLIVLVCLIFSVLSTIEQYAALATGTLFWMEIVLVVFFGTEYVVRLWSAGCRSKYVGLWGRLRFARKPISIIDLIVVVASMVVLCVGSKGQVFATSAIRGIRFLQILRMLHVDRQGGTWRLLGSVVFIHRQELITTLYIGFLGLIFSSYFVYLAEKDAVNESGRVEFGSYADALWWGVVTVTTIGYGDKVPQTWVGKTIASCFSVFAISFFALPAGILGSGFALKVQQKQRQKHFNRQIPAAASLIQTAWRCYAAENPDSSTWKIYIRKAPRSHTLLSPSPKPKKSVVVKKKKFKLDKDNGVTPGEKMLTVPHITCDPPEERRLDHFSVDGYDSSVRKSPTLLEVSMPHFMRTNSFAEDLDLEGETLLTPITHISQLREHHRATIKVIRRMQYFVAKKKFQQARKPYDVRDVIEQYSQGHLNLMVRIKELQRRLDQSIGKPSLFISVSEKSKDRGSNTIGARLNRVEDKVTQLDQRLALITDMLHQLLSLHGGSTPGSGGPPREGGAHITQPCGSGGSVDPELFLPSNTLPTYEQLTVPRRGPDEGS
CHO parental ctr – counter-screen for KCNQ2 inhibitors: effect in parental CHO cells; shares compounds with KCNQ2 block; thallium flux counter-screen; stronger effect = lower value; activity change, % at 10 µM; 14% of 1,000 active; AID 493029
KCNQ2 inh confirm – blocks rat KCNQ2 current in automated patch clamp; shares compounds with KCNQ2 block; KCNQ2-expressing cells; calls only at 10 µM; 49% of 550 active; AID 588531
Hits are given with their value; - = inactive; . = not tested or not shown; + = active, no number. Shown are actives, neighbours in structure and some others; about 1.6% of the full set was active somewhere. Unless noted, the rule behind the calls is not given here.

SMILES	KCNQ2 enhance	KCNQ2 block	KCNQ2 block conf	KCNQ1 spec	CHO parental ctr	others
COc1cc(C2CC(=O)Nc3ccccc3S2)cc(OC)c1OC (configuration not stated)	-	-8.5	-	-	-
O=C(CSc1nnc(Cc2cccs2)n1Cc1ccco1)Nc1ccc(Cl)cc1Cl	-	-6.86	-	-	-
Brc1ccc(-c2noc(COc3ccc4c(c3)CCC4)n2)o1	.	-	.	.	.
CCc1c(C)c2ccc(OCC(=O)NCC3CCC(C(=O)O)CC3)c(C)c2oc1=O (configuration not stated)	.	-	.	.	.
COc1ccc2c(ccn2S(=O)(=O)c2ccccc2)c1	.	-	.	.	.
Cc1ccc(-c2nc(CNC(=O)c3ccco3)cs2)cc1	-	-	.	.	.
Cc1ccccc1C(=O)Oc1cccc(Nc2ncnc3ccccc23)c1	-	-9.62	-	-	-
O=C(Nc1ccc(Br)c(C(F)(F)F)c1)c1ccccc1	-	-7.71	-	-	-
CCC(=O)N(CC(=O)Nc1sc(C)c(C)c1C(N)=O)C1CCCCC1	-	-	.	.	.
CN(C)S(=O)(=O)c1cccc(NC(=O)C2Cc3ccccc3CN2C(=O)c2ccco2)c1 (configuration not stated)	.	-	.	.	.
O=C(/C=C/c1ccccc1Cl)c1cccnc1	-	-8	-36%	-32%	-32%	KCNQ2 inh confirm=-
COc1ccc(NC(=O)NC2CCCc3ccccc32)cc1 (configuration not stated)	.	-	.	.	.
Cc1ccc(-c2noc(CCC(=O)N3CCCc4ccccc43)n2)cc1	.	-	.	.	.
CCOc1cc(-c2nc3ccccn3c2NCC2CCCO2)ccc1O (configuration not stated)	-	-9.6	-	-	-
Brc1cccc(/C=N/Nc2nc(N3CCCCC3)nc(N3CCCCC3)n2)c1	-	-6.9	-19%	-	-	KCNQ2 inh confirm=-
c1ccc(CN(Cc2ccco2)C(c2ccncc2)c2nnnn2C2CCCC2)cc1 (configuration not stated)	.	-	.	.	.
CC(C)[C@H](NC(=O)NC1CCCC1)C(=O)O	-	-	.	.	.
CCOC(=O)N1CCC(NC(=O)c2cc3c(=O)[nH]c4ccccc4c3n2C)CC1	-	-	.	.	.
CCOC(=O)N1CCN(CCC(=O)Nc2ccc(C)cc2)CC1	-	-	.	.	.
Cc1cc(C)c(S(=O)(=O)NCc2ccc3c(c2)OCO3)c(C)c1	.	-	.	.	.
c1ccc(-c2nc(NCCCN3CCOCC3)c3ccccc3n2)cc1	-	-	.	.	.
O=C1N[C@@H](Cc2ccccc2)C(=O)N2[C@@H]1C[C@]1(Br)c3ccccc3N(S(=O)(=O)c3ccccc3)[C@H]21	.	-	.	.	.
NNC(=O)Cn1c(SCc2ccccc2)nc2ccccc21	-	-	.	.	.
COc1ccc(-c2nc3cc(C)ccn3c2NCc2ccc3c(c2)OCO3)cc1	.	-	.	.	.
Cc1ccccc1OCC(O)CN(Cc1ccccc1O)C1CCCCC1 (configuration not stated)	-	-7.41	-28.5%	-	-	KCNQ2 inh confirm=+
SMILES	KCNQ2 enhance	KCNQ2 block	KCNQ2 block conf	KCNQ1 spec	CHO parental ctr	others
COc1ccccc1Nc1nc(N)nc(CN2CCCCC2)n1	.	-	.	.	.
O=C(NC1c2ccccc2-c2ccccc21)N1CCOCC1	-	-6.95	-28.5%	-	-	KCNQ2 inh confirm=+
CCN(CC)CCCn1c(=S)[nH]c2ncccc2c1=O	-	-	.	.	.
Cc1nc(OCC(=O)c2ccc(Cl)cc2)c(C#N)c2c1COC(C)(C)C2	-	-	.	.	.
Cc1ccc2nc(Cl)c(C3CC(c4cccs4)=NN3S(C)(=O)=O)cc2c1 (configuration not stated)	.	-	.	.	.
COc1cccc(C(C[N+](=O)[O-])c2c(C)[nH]n(-c3ccccc3)c2=O)c1 (configuration not stated)	-	-11.6	-	-	-
COc1ccc(/C=C2/S/C(=N/S(=O)(=O)Cc3ccccc3)NC2=O)cc1OC	-	-	.	.	.
COc1ccc(-c2cc(C(=O)Nc3ccccc3N3CCOCC3)c3ccccc3n2)cc1OC	-	-8.16	-38.0%	-35.0%	-28.0%	KCNQ2 inh confirm=+
Oc1ccc(N=Nc2ccc(Br)cc2)c(O)c1	-	-	.	.	.
Cc1ccccc1NC(=O)c1sc(Cl)nc1-c1ccccc1	-	-8.66	-	-	-
CCN(c1ccccc1)c1nc(C#N)nc(N(CC)c2ccccc2)n1	-	-6.7	-30%	-	-	KCNQ2 inh confirm=-
CCN(Cc1ccc(OC)c(COC)c1)CC1CCCN(CCc2cccc(F)c2)C1 (configuration not stated)	.	-	.	.	.
CC1CCN(c2cc(C#N)c(C#N)cc2[N+](=O)[O-])CC1	-	-	.	.	.
CCN(CC)S(=O)(=O)c1cccc(-c2nnc(-c3ccc(C)cc3)o2)c1	.	-	.	.	.
COC(=O)c1ccc(NC(=S)NC2CCCCC2)cc1	.	-	.	.	.
O=C(c1cc(-c2ccccc2)nc2ccccc12)N1CCCc2ccccc21	.	-	.	.	.
CCCc1cc(-c2n[nH]c(=S)n2CC)cs1	-	-	.	.	.
CCN(CC)C(=O)COc1c(-c2ccco2)oc2ccccc2c1=O	-	-	.	.	.
CC1C2NC(=O)N(Cc3ccccc3)C1(C)Oc1ccccc12 (configuration not stated)	.	-	.	.	.
Cc1ccc(-n2c(-c3ccc(Br)cc3)c[n+]3c2CCc2ccc4cccnc4c2-3)cc1	-	-12	-45%	-36%	-30%
Cc1cccc(-c2nc(CN3CCCC(C(=O)NC4CCC(C)CC4)C3)c(C)o2)c1 (configuration not stated)	-	-9.63	-26.5%	-	-	KCNQ2 inh confirm=+
CCOc1ccc(CN2CCN(Cc3cccn3-c3nccs3)CC2CCO)cc1 (configuration not stated)	.	-	.	.	.
COc1ccc(/C=C/C(=O)N(Cc2ccccc2)c2ccccn2)cc1OC	-	-7.71	-17.5%	-	-	KCNQ2 inh confirm=+
O=C(COc1ccc(Cl)cc1)N(Cc1ccccc1)c1ccccn1	-	-9.1	-	-	-
C=CC[n+]1c(/C=C2\C=Cc3cc(C)ccc3N2CC)ccc2ccccc21	-	-9.8	-	-	-
SMILES	KCNQ2 enhance	KCNQ2 block	KCNQ2 block conf	KCNQ1 spec	CHO parental ctr	others
c1ccc2c(c1)nc(N1CCOCC1)c1nncn12	.	-	.	.	.
O=[N+]([O-])c1cc(S(=O)(=O)N2CCCC2)ccc1SCCO	.	-	.	.	.
O=[N+]([O-])c1cc([N+](=O)[O-])c2c(=Nc3ccccc3)n(-c3ccccc3)n(O)c2c1	-	-9.8	-34%	-40%	-28%	KCNQ2 inh confirm=+
CCCOc1ccc(-c2c(C(=O)N/N=C(\C)c3cccs3)nnn2-c2nonc2N)cc1	.	-	.	.	.
CCN1CCN(CCCNC(=O)c2ccc(/C=C3/Sc4ccccc4N(Cc4ccccc4F)C3=O)cc2)CC1	.	-	.	.	.
COc1cccc(OC)c1OCc1cc(C2C3CCCC=C3C(C#N)=C(N)C2(C#N)C#N)c(C)cc1C (configuration not stated)	-	-11.1	-	-	-
CCN(CC)S(=O)(=O)c1ccc(-c2nnc(SC)o2)cc1	-	-	.	.	.
O=c1[nH]cnc2c1sc1nc(-c3ccccc3)c3c(c12)CCCC3	-	-	.	.	.
CC(C)CN(CCOc1cccc(N2C(=O)C3=C(CCCC3)C2=O)c1)CC(C)C	.	-	.	.	.
